Inconclusive results are not listed. Where a call stands in place of a potency, no number is given. The source made the active and inactive calls. Unless noted, calls follow the shape of the dose curve; as a rule, active = well fitted curve in the direction sought with a large enough effect; inconclusive = small, poorly fitted or top-dose-only effect, or another doubt; inactive = no such curve, though single readings can be large; an effect the other way counts as inactive or inconclusive.
Tests used:
[1] = molecular target: Calcium and integrin-binding protein 1 (Homo sapiens) (UniProt Q99828); assay: Primary qHTS for Identification of Calcium Integrin Binding Protein 1 (CIB1) Competitor (AID 1508620); settings: CIB1-GST / FITC-alphaIIb peptide fluorescence polarization; series mostly up to 114 µM;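 also: GST tagged CIB1 binding a fluorescein labelled alphaIIb integrin peptide tracer; top concentration of the series differs between compounds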
Procedure, shortened: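 Fluorescence polarization competition: CIB1-GST (1 uM final) preincubated with compound 15 min at room temperature, then FITC-labeled alphaIIb peptide (100 nM final) added for another 15 min. Polarization read at Ex 480/Em 540.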

[2] = molecular target: Cytochrome P450 2D6 (Homo sapiens) (UniProt P10635); assay: Cytochrome P450 family 2 subfamily D member 6 (CYP2D6) small molecule antagonists: luciferase biochemical (cell-free) qHTS assay (AID 1645840; active = well fitted curve in the direction sought with a large enough effect in the repeat runs; an effect the other way counts as inactive or inconclusive; also: nearly all actives have a fitted effect of over 55% in size; also: potency is read from the fitted curve at half-maximal effect); settings: P450-Glo CYP2D6 enzyme, luciferin luminescence, 1 h; series mostly up to 57.4 µM
Procedure, shortened: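 P450-Glo CYP2D6 system: proluciferin substrate converted by enzyme to luciferin, read by luminescence proportional to activity. Enzyme-substrate mix with compound 10 min at room temperature, then NADPH regeneration 1 h before detection reagent.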

Cytochrome P450 2D6 (Homo sapiens), sequence (P10635 whole entry, looked up): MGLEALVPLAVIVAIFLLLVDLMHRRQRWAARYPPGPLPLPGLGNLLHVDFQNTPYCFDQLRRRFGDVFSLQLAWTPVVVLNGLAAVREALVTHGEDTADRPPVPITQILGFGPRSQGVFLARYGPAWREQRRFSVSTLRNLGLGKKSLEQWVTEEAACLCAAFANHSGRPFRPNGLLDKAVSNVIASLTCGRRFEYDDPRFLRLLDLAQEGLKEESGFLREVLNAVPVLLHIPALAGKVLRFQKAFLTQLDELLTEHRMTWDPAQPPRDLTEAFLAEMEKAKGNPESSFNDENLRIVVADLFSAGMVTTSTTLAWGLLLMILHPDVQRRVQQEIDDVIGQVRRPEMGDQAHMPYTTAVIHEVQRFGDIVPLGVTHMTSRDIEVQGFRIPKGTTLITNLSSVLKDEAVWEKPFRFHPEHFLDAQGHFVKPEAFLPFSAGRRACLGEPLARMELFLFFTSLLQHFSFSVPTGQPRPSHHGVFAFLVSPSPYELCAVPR
Calcium and integrin-binding protein 1 (Homo sapiens), sequence (Q99828 whole entry, looked up): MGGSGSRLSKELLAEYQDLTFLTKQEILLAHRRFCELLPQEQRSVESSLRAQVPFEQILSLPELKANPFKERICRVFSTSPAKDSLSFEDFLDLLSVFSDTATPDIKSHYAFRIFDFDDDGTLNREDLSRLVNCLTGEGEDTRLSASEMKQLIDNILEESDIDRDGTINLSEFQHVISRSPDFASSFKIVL

SMILES | Potency [1] | Potency [2]
COc1ccc(OC)c(-c2ccc(NC(=O)c3ccncc3F)cc2)c1 | inactive | inactive
CC(C)[C@@H](c1ccc(C(F)(F)F)cc1CN(Cc1cc(C(F)(F)F)cc(C(F)(F)F)c1)c1nnn(C)n1)N1CCC(C(=O)O)CC1 | inactive | 12 µM (active)
N#CC(CCCN1CCC(O)(c2ccc(Cl)cc2)CC1)(c1ccccc1)c1ccccc1 | inactive | 0.536 µM (active)
COc1ccncc1C(=O)NC(=O)Nc1ccc(-c2ccccc2)c(C(F)(F)F)c1 | inactive | 19 µM (active)
COc1ccc(NC(=O)c2ccc(C(=N)N(C)C)cc2)c(C(=O)Nc2ccc(Cl)cn2)c1 | inactive | inactive
COc1cc(CN(CCN)C(=O)c2cccs2)ccc1OCc1ccccc1 | inactive | 0.849 µM (active)
c1cc(NCCc2c[nH]c3ccccc23)cc(Nc2ccncc2)c1 | inactive | 0.477 µM (active)
O=C(NCCO)c1cccc(-c2cc(Nc3ccc(OC(F)(F)F)cc3)ncn2)c1 | inactive | 23.9 µM (active)
N#Cc1ccc(COc2ccc(-c3cccc4nc(NC(=O)C5CC5)nn34)cc2)cn1 | inactive | inactive
C#CCOc1ccc2c(c1)c(-c1ccc(C(C)C)cc1)nc(=O)n2C(C)C | inactive | 23.9 µM (active)
Cc1nnc(-c2ccc(-c3ccc(C(=O)Nc4ccc(O)c(N5CCN(C)CC5)c4)cc3)c(C)c2)o1 | inactive | inactive
O=C(NCCN1CCC(n2c(=O)[nH]c3ccccc32)CC1)c1cc2cc(F)ccc2[nH]1 | inactive | 15.1 µM (active)
CCOc1ccc(CCNC(=O)c2cc3sc(Cl)cc3n2C)cc1OCC | inactive | inactive
Cc1cc(NC(=O)c2cccc(NC(=O)/C=C/CN(C)C)c2)ccc1Nc1nccc(-c2cccnc2)n1 | inactive | 10.7 µM (active)
CN1CCN(S(=O)(=O)c2ccc(-c3cnc(N)c(C(=O)Nc4cccnc4)n3)cc2)CC1 | inactive | inactive
Cc1cc(N2CCN(C(=O)Oc3ccc(-c4ccccc4)cn3)CC2)c2ccccc2n1 | inactive | 15.1 µM (active)
COc1ccc2c(c1O[C@H]1CCNC1)CCC2 | inactive | 16.9 µM (active)
CCC[C@H](N[C@H]1CCc2cc(F)cc(F)c2C1)C(=O)Nc1cn(C(C)(C)CNCC(C)(C)C)cn1 | inactive | inactive
